An excerpt weighted towards active compounds, which were near 6% of everything screened.
DRD3 agonist = activates the human D3 dopamine receptor. hit rate 0.58% among 410,000. D3R DiscoveRx beta-arrestin cells, luminescence, 90 min. P35462. max activation, %. AID 652048; in the data active = max activation above about 30%
Target sequence (P35462 whole entry, looked up): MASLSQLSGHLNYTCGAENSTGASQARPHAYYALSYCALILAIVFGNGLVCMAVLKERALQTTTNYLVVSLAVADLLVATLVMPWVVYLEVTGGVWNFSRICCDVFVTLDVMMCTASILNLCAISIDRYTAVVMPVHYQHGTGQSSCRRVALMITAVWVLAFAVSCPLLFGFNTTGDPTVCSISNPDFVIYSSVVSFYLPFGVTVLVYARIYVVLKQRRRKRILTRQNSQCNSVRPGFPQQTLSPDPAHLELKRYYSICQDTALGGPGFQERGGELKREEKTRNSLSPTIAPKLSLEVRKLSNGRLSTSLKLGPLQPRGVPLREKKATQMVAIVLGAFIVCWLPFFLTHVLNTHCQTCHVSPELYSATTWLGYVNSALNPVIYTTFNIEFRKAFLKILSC
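Cells at 1500/well, incubated overnight, then treated with pinned compounds (dopamine as control) for 90 min at 37 degrees C. DiscoveRx reagent added for 30 - 60 minutes at room temperature; luminescence read.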
DRD3 antagonist = blocks the human D3 dopamine receptor; AID 652054; hit rate 2.5% among 360,000; max response, negative = inhibition, %; D3R cells, DiscoveRx beta-arrestin luminescence, antagonist mode; stronger effect = lower value; in the data active = max response below about -50%
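Cells expressing the human receptor were seeded at 1500 cells/well, incubated overnight at 37 degrees C in 5% CO2, then exposed to library compounds with dopamine controls for 90 minutes at 37 degrees C before luminescent detection.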
D1 potentiator = potentiators of human D1 dopamine receptor | P21728 | HEK293 TREx D1 cells, calcium flux, dopamine EC20 potentiation | potentiation, % at 10 µM | hit rate 0.036% among 360,000 | AID 504651; in the data active = potentiation above about 30%
D1 ag = agonists of human D1 dopamine receptor; P21728; HEK293 T-REx D1 cells, calcium flux, agonist mode; activation, % at 2 µM; hit rate 1% among 360,000; AID 504660; in the data active = activation above about 30%
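Tetracycline-induced HEK293 TREx D1 cells, force-coupled to calcium signalling, were dye-loaded with a no-wash calcium kit. Compound was pin-added after a 10 s baseline. Fluorescence was read kinetically at 1 cycle/s for 180 s, with calcium rises flagged as agonism.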
D1 antagonist = human D1 dopamine receptor antagonism | P21728 | HEK293 TREx D1 cells, calcium flux, dopamine EC80; stronger effect = lower value | activity change, negative = inhibition, % at 10 µM | hit rate 3.2% among 360,000 | AID 504652; in the data active = activity change below about -30%
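HEK293 T-REx cells expressing inducible, force-coupled D1 receptor; no-wash Ca dye, 30–90 min RT. Cmpd → 180 s read at 1 Hz → EC80 DA → 180 s read.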
Hits are given with their value; . = inactive; ? = inconclusive; / = not tested or not shown.

SMILES	DRD3 agonist	DRD3 antagonist	D1 potentiator	D1 ag	D1 antagonist
Cc1cc(F)ccc1NC(=O)C1CCC(CNS(=O)(=O)c2ccc3c(c2)CCCC(=O)N3)CC1 (configuration not stated)	.	/	.	.	.
C=CCNC(=O)/C(C#N)=C\c1cc(Cl)c(O)c(OCC)c1	.	.	.	.	.
Cc1ccc(C)c2sc(N3CCN(C(=O)c4ccc([N+](=O)[O-])o4)CC3)nc12	.	?	.	.	.
CCOC(=O)c1csc(NC(=O)CCSc2ccccc2)n1	.	.	.	.	.
COc1ccc(OC)c(-c2cc(C(=O)NC(C)c3ccccc3)no2)c1 (configuration not stated)	.	/	.	.	.
O=C(Nc1cccc(C(F)(F)F)c1)Nc1cccs1	.	/	.	.	-44
Clc1ccc(-c2cc(COc3ccccc3)on2)cc1	.	.	.	35	.
O=C(Cn1cc(SCc2ccc(Cl)cc2)c2ccccc21)N1CCCC1	.	/	.	.	.
c1csc(-c2nn3c(C4COc5ccccc5O4)nnc3s2)c1 (configuration not stated)	.	.	.	.	.
CNCC/C=C1/c2ccccc2CSc2ccccc21	.	-80.6	.	.	-51.4
CC(=O)N1CCc2c(sc3c2c(=O)n(-c2cccc(Cl)c2)c(=O)n3Cc2ccc(F)cc2Cl)C1	.	/	.	.	.
Cn1nc(-c2ccccn2)nc2c(=O)n(C)c(=O)nc1-2	.	-69	.	.	.
CCCCS(=O)(=O)c1oc(-c2cccs2)nc1S(=O)(=O)c1ccc(F)cc1	.	/	.	81	.
CCOc1ccc(CCNC(=O)Cc2ccc(NC(=O)N3CCSc4ncccc43)cc2)cc1	.	/	.	.	.
CCN(CC)CCC(c1ccc(N(C)C)cc1)c1c(OC)cc(OC)c2c(-c3ccccc3)cc(=O)oc12 (configuration not stated)	.	.	.	39	-47
O=C(C1=NN(c2ccccc2)C2C(=O)N(c3ccc(Cl)cc3)C(=O)C12)c1ccccc1 (configuration not stated)	.	.	.	192	.
COc1cc(/C=N/NC(=O)C[n+]2ccccc2)cc(OC)c1OC(C)=O	.	.	.	.	-79
CCCc1cc(=O)[nH]c(SCC(=O)N(C)CC(=O)Nc2ccc(C)cc2)n1	.	.	.	.	-36.0
Cc1cccc(C)c1NC1=C(Cl)C(=O)OC1OC(=O)c1ccccc1 (configuration not stated)	.	.	.	.	-48.5
COc1cc(/C=C2\SC(=O)N(CC(=O)Nc3ccccc3F)C2=O)cc(Cl)c1O	59	.	.	130	.
CC(C)CCn1cnc2c1c(=O)[nH]c(=O)n2Cc1ccccc1	.	.	.	.	.
Cc1cccc(C(C)C)c1NC(=O)c1ccc2c(c1)CCN2S(C)(=O)=O	.	/	.	.	.
CC(C)Cc1nc2oc3c(NCc4cccnc4)ncnc3c2c2c1CCC2	.	.	.	.	.
Cc1c(C(=O)N/N=C/c2cccs2)nnn1-c1nonc1N	36	.	.	.	.
O=C(NC(=S)Nc1ccc(Br)c(Cl)c1)C1CC1	.	.	.	.	-35.8
SMILES	DRD3 agonist	DRD3 antagonist	D1 potentiator	D1 ag	D1 antagonist
CCCc1nnc(NC(=O)Cn2c(=O)oc3cc(Br)ccc32)s1	.	.	.	62	.
CCC(C)NC(=O)Cn1cnc2sc(C)c(S(=O)(=O)N3CCN(c4ncccn4)CC3)c2c1=O (configuration not stated)	.	.	.	.	.
Cc1cc(O)ccc1Nc1nc(-c2cccs2)cs1	.	.	.	.	.
CCC(C)[C@@H](NC(=O)OC(C)(C)C)c1nnc(S(=O)(=O)Cc2cccc(C)c2)o1 (some centres not stated)	.	-54.4	.	.	.
O=C(CN1CCN(Cc2ccc(F)cc2Cl)S1(=O)=O)Nc1ccc(F)cc1	.	/	.	48	.
Cc1cccc(N2CCN(CCCNc3ncnc4onc(-c5ccc(Cl)cc5)c34)CC2C)c1 (configuration not stated)	.	/	.	.	.
COC(=O)c1ccccc1NC(=O)c1ccc(F)cc1F	/	/	.	.	.
COc1ccc(Cc2nnc(SCC(=O)Nc3ccc(C)cc3C)[nH]c2=O)cc1	.	.	.	.	.
CCCCCCn1c(=O)c(-c2ccccc2)c(O)c2ccccc21	.	?	.	.	.
Cn1nc(-c2ccccc2)c2nc3ccccc3nc21	.	?	.	94.4	.
CCn1c(N2CCN(S(=O)(=O)c3ccc(OC)cc3)CC2)nc2ccccc21	36	.	.	.	.
CCOc1cc(C(=O)Nc2ccc(F)cc2)cc(Br)c1OC	.	.	.	.	-53
COc1ccc(CNc2ncc(-c3ccc(F)cc3)n2C)c2ccccc12	.	?	.	.	-36
